Compound activity as filed in PubChem BioAssay.
IL-1B inflam inh – blocks inflammasome-driven IL-1 beta release | activity change, % at 57.5 µM | AID 743279 | hit rate 4.7% among 360,000 | THP-1 LPS/ATP IL-1B secretion, AlphaLISA, 16 h; stronger effect = lower value; in the data active means activity change below about -50%; inconclusive means mostly about -30% to -49%
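THP-1 cells pretreated 1 hr with compounds (up to 57.5 uM final), then stimulated with LPS (250 ng/mL final) plus ATP (1.25 mM final); secreted IL-1B measured by AlphaLISA after 16 hr, decreased signal indicating inhibition.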
HT1080 IDH1KD tx – toxicity to HT-1080 IDH1 knockdown cells (counter line); HT-1080 IDH1 knockdown viability, ATP luminescence, 48 h; Potency, µM (titrated, usually from 46.1 µM), without a hit: at the top dose activity, negative = toxicity, hits mostly cytotoxic; hit rate 2% among 360,000;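 further: potency means the concentration at half of the fitted maximal effect; 0% = DMSO wells and -100% = cell-free medium wells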
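CellTiter-Glo luminescence after 48 h compound exposure at 37 degrees C of IDH1-knockdown HT-1080 cells in 5% FBS RPMI. %Activity scaled between DMSO wells and cell-free media wells, with curves fitted and assigned curve classes.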
HT1080NT lethal – kills 2HG-producing HT-1080-NT fibrosarcoma cells | HT-1080-NT fibrosarcoma viability, CellTiter-Glo ATP luminescence, 48 h | Potency, µM (top dose mostly 46.1 µM), for the others: at the highest dose activity, negative = less viability, usual class: cytotoxic | AID 686970 | hit rate 1.6% among 360,000;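 further: NT is the 2HG producing partner of a matched IDH1 knockdown line; potency means the concentration at half of the fitted maximal effect; 0% = DMSO-treated cells and -100% = media-only wells without cells; nearly all actives have a fitted effect of over 55% in size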
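HT-1080-NT fibrosarcoma cells (2HG-overproducing), 750 cells/well in RPMI with 5% FBS, dosed after 2 h and incubated 48 h at 37C. CellTiter-Glo luminescence normalized to DMSO and no-cell wells; concentration-response curves fitted and classed.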
TDP1 cell noCPT – qHTS for Inhibitors of human tyrosyl-DNA phosphodiesterase 1 (TDP1): qHTS in cells in absence of CPT. hit rate 15% among 420,000. Potency, µM (doses to about 46.2 µM), for inactives: at the top dose activity change, negative = growth inhibition, most hits filed as inhibitors. DT40 Tdp1-/- hTDP1 cells, no CPT, ATP luminescence, 48 h. AID 686978, 2013; further: potency means the concentration at half of the fitted maximal effect; nearly all actives have a fitted effect of over 55% in size
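No-CPT arm: Tdp1-/-;hTDP1 DT40 cells (400/well) plus compounds, incubated ≥48 hr at 37 °C. Readout CellTiter-Glo luminescence.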
TDP1 cell CPT – growth inhibition of DT40 Tdp1-/-;hTDP1 cells with camptothecin (screen for TDP1 inhibitors) | hit rate 12% among 420,000 | chicken DT40 Tdp1-/-;hTDP1 cells + 20 nM CPT, ATP luminescence, 48 h | Potency, µM (highest dose often 46.2 µM), for the others: top-dose activity change, negative = growth inhibition, actives largely listed as inhibitors; further: potency means the concentration at half of the fitted maximal effect; nearly all actives have a fitted effect of over 55% in size
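Chicken DT40 Tdp1-/- cells complemented with human TDP1, 400 cells/well, exposed to compounds plus 20 nM camptothecin for at least 48 h at 37 C; viability read as ATP content by CellTiter-Glo luminescence.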
Active calls of the source: *; i = inactive; ? = inconclusive; nt = no result shown; [ ] = remark or other dose. Compounds with a hit are over-represented: about 19% of the library has one in this group of screens. Unless noted, the call rests on the fitted dose curve; in most records, active means well fitted curve in the direction sought with a large enough effect; inconclusive means small, poorly fitted or top-dose-only effect, or another doubt; inactive means no such curve, though single readings can be large; an effect the other way counts as inactive or inconclusive. Unless noted, on the % scale 0 is the no-effect control and ±100 the full control effect.

SMILES	IL-1B inflam inh	HT1080 IDH1KD tx	HT1080NT lethal	TDP1 cell noCPT	TDP1 cell CPT
O=C(C[C@H]1C/C=C\CC[C@H](Cc2ccc(F)cc2)C(=O)OC[C@@H](Cc2c[nH]c3ccccc23)NC1=O)NCCO	7	1%	0%	?	?
O=C(c1ccc2c(=O)n3c(nc2c1)CCCCC3)N1CCN(c2cccc(Cl)c2)CC1	-4	0%	3%	23µM*	18µM*
COc1ccc(CCc2cc(OC)cc(=O)o2)cc1	-17	5%	4%	-18%	7%
Cc1ccc(OCc2ccc(C(=O)Nc3nc4ccccc4n3C)o2)c([N+](=O)[O-])c1	1	-3%	-2%	?	-11%
Cc1ccc(-c2nn(-c3ccccc3)cc2/C=C(\C#N)C(=O)NCc2ccccc2)cc1	3	-21%	-11%	?	-29%
CC1(C)CN(O)CCN1O	-3	13%	11%	1%	2%
COc1ccccc1-c1cc(C(=O)N/N=C/c2ccoc2)c2ccccc2n1	28	0%	-9%	7.3µM*	?
Cc1[nH][nH]c(=O)c1C(c1c(C)[nH][nH]c1=O)c1cn(Cc2cccc3ccccc23)c2ccccc12	-4	?	?	7.3µM*	8.2µM*
COc1ccc(OC)c(-c2csc(NC(=O)CSCc3c(C)noc3C)n2)c1	-5	-20%	-21%	?	?
CCn1nc(C)c(/C=N/NC(=O)Cn2cncn2)c1C	-13	-5%	-3%	-5%	4%
COc1ccc(C(=O)Nn2c(SCC(=O)N3CCC(C)CC3)nc3ccccc3c2=O)cc1	-53*	?	?	-21%	-17%
Cc1ccc2nc(NC(=O)CSc3nncc(=O)n3N)sc2c1	2	8%	-3%	16µM*	?
O=C(Nc1ccc(OC(F)(F)F)cc1)C1CCCN(C(=O)c2ccc(Cl)cc2)C1 (configuration not stated)	-28	-22%	-25%	12µM*	16µM*
CC1c2ccccc2SC(CCCN(C)C)c2ccccc21 (configuration not stated)	-52*	?	?	?	16µM*
Cc1ccc(CNC(=O)CCn2ccc3cc(S(=O)(=O)N4CCCC4)ccc32)cc1	13	-19%	-13%	?	?
Cc1oc(-c2ccc(Cl)cc2)cc1C(=O)N1CCC1(C)C(=O)O (configuration not stated)	-5	0%	7%	?	29µM*
COc1ccc(NC(=O)c2cnc3ccccn3c2=O)c(OC)c1	-17	7%	8%	-9%	2%
CCN1CCCC1CNCc1cc2c(OC)c(OC)c(OC)cc2nc1N(C)C (configuration not stated)	nt	nt	nt	-11%	-7%[9.04 µM]
C=C(C)CSc1nc2sc3c(c2c(=O)n1C1CCCCC1)CCN(C)C3	nt	?	-21%	6.5µM*	5.8µM*
CN(C)c1ccc(C(=S)N2CCN(c3ccc([N+](=O)[O-])cc3)CC2)cc1	-22	-18%	-14%	21µM*	15µM*
CC(c1ccccc1)n1c(-c2cccs2)nc2c(c(=O)c3ccccc3n2C)c1=O (configuration not stated)	37	24%	18%	?	-24%
COc1ccc(C(=O)N2CCCC(Nc3ccc(C(C)C)cc3)C2)c(OC)n1 (configuration not stated)	13	3%	0%	23µM*	?
COc1ccc(OC)c(-c2nc(C(=O)NCCCN3CCOCC3)cc3c2[nH]c2ccccc23)c1	-2	-22%	-13%	23µM*	16µM*
O=C(COC(=O)c1cc[n+]([O-])cc1)Nc1cc([N+](=O)[O-])ccc1Cl	-2	7%	2%	-15%	14%
O=C(O)c1ccc(CNCc2ccccc2F)cc1	-2	-1%	20%	-19%	7%
SMILES	IL-1B inflam inh	HT1080 IDH1KD tx	HT1080NT lethal	TDP1 cell noCPT	TDP1 cell CPT
CCOc1ccc2[nH]cc(C(=O)NCc3ccccc3)c(=O)c2c1	-10	-2%	-13%	21µM*	16µM*
CN(Cc1cc2ccccc2[nH]c1=O)C(=O)c1cccs1	-2	-1%	15%	-32%	5%
Cc1ccc(C(=O)C(C)OC(=O)Cn2cnc3c2c(=O)n(C)c(=O)n3C)cc1 (configuration not stated)	8	22%	14%	7%	-3%
COc1cc2c(c3oc(-c4ccccc4)cc(=O)c13)C=CC(C)(C)O2	16	9%	-1%	26µM*	16µM*
c1ccc(CN=C2CCCc3ccccc3N2)cc1	-19	-6%	-1%	?	-28%
COC(=O)c1[nH]c2ccc(C)cc2c1NC(=O)CN1CCN(c2ccc(F)cc2)CC1	-6	4%	0%	16µM*	11µM*
C=CCc1c(C)nc(C)nc1N/N=C/c1ccc([N+](=O)[O-])cc1	37	9%	?	16µM*	?
O=C1CCN(CCc2ccccc2)CCN1[C@H](CSc1ccc(Br)cc1)c1ccccc1	17	-2%	-20%	18µM*	?
Cc1ccc(S(=O)(=O)N(C)c2ccc(C(=O)Nc3cccc(C)n3)cc2)cc1	i	-13%	1%	?	?
CCOc1ccccc1NC(=O)c1sc2nc(-c3ccc(OC)cc3)ccc2c1N	nt	nt	nt	13µM*	21µM*
CCOC(=O)C1CC(C)=C(C)CC1C(=O)O (configuration not stated)	0	1%	8%	-23%	-2%
O=C(C1CC(=O)N(c2ccc3c(c2)OCCO3)C1)N1CCN(c2ccccc2)CC1 (configuration not stated)	-16	15%	16%	-28%	-27%
COc1ccc(NC(=O)C(Cc2ccccc2)n2cccc2)cc1OC (configuration not stated)	-12	-8%	-8%	21µM*	8.2µM*
